Rab9 prom act = qHTS Assay for Rab9 Promoter Activators; Potency, µM (series often up to 9.22 µM), without a hit: at the top dose activation, negative = inhibition, actives largely listed as activators; hit rate 2.8% among 320,000; Huh7 Rab9 promoter-luciferase reporter, luminescence, 24 h; further: % of control where 0% means no effect; nearly all actives have a fitted effect of over 60% in size
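Huh7 cells stably carrying a Rab9 promoter-luciferase reporter, 1500 cells per well in OP-MEM I with 10% FBS, treated with compound 24 hours at 37C. Luciferase activity read by luminescence after 10 minutes with Amplite reagent.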
NPC1 prom act = qHTS Assay for NPC1 Promoter Activators; Potency, µM (titrated, usually from 9.22 µM), for the others: at the highest dose activation, usual class: activators; hit rate 2.4% among 320,000; Huh7 NPC1 promoter luciferase reporter, 24 h; further: % of control where 0% means no effect; nearly all actives have a fitted effect of over 60% in size
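Cells: Huh7 expressing luciferase under the NPC1 promoter, 1500/well. Seeded 2 h, compound added, incubated 24 h at 37 °C. Luciferase reagent, 10 min ambient, then luminescence.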
ELG1 DNA repair = qHTS screen for small molecules that inhibit ELG1-dependent DNA repair in human embryonic kidney (HEK293T) cells expressing luciferase-tagged ELG1; HEK293T ELG1-luciferase reporter, luminescence, 16 h; DNA damage induced by 5-fluorouridine; Potency, µM (highest dose often 46.1 µM), for the others: top-dose activity change, negative = inhibition, most hits filed as inhibitors; hit rate 2.3% among 330,000; AID 504467, 2011; further: on the % scale 0 is the no-effect control and ±100 the full control effect; nearly all actives have a fitted effect of over 55% in size
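DMSO vehicle served as the neutral condition. Each well held 2,000 cells given 5-fluorouridine plus compound; after 16 hr at 37 °C/5% CO2, ONE-Glo was added and luciferase measured 30 min later.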
FLuc modulator = qHTS profiling assay for firefly luciferase inhibitor/activator using purifed enzyme and Km concentrations of substrates (counterscreen for miR-21 project) | Luciferin 4-monooxygenase (Photinus pyralis), P08659 | AID 588342, 2011 | purified FLuc, Km substrates, luminescence inhibition | hit rate 6.9% among 360,000 | Potency, µM (highest dose often 57.5 µM), without a hit: at the top dose activity change, negative = inhibition, usual class: inhibitors;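 further: plate controls were vehicle for no effect and reference inhibitor for full effect; nearly all actives have a fitted effect of over 55% in size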
Target sequence (P08659 whole entry, looked up): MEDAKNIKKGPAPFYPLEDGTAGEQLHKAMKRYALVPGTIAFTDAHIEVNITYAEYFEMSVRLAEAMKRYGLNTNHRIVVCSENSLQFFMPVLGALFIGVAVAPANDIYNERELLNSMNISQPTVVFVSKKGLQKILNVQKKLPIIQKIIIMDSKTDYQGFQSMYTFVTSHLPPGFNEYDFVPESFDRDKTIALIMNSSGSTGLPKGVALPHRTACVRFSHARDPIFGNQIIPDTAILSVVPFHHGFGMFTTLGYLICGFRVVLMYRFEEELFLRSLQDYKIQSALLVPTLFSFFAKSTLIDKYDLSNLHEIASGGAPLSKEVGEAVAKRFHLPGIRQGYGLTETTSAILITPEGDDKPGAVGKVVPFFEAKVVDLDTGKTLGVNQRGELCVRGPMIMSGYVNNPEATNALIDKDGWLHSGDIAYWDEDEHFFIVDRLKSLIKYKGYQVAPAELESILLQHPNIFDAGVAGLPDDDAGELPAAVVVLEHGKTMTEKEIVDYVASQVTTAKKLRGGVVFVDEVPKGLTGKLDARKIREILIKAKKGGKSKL
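Biochemical qHTS of compounds, final roughly 60 µM downward over six points, against 10 nM purified firefly luciferase using Km concentrations of substrates (10 uM D-luciferin, 10 uM ATP) in Tris acetate pH 7.5 buffer; luminescence output.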
SMN2 splice up = qHTS Assay for Enhancers of SMN2 Splice Variant Expression | HEK293 SMN2-luciferase splicing reporter, luminescence, 30-36 h | Potency, µM (titrated, usually from 46.1 µM), for inactives: at the top dose activity change, positive = activation, actives largely listed as activators | hit rate 2.8% among 210,000 | AID 1458, 2008; further: % of control where 0% means no effect; nearly all actives have a fitted effect of over 55% in size
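qHTS luciferase splicing reporter: luminescence rises when SMN2 exon 7 is included in transfected HEK293 cells. Compound exposure lasted 30-36 h at 37C, with 4.5 mM final sodium butyrate as control, followed by a ONE-Glo read.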
ELG1 genotox = qHTS screen for small molecules that induce genotoxicity in human embryonic kidney (HEK293T) cells expressing luciferase-tagged ELG1; Potency, µM (doses to about 46 µM), for the others: top-dose activity change, positive = activation, actives largely listed as activators; hit rate 1.3% among 330,000; AID 504466, 2011; HEK293T ELG1-luciferase reporter, luminescence, 16 h; further: % of control where 0% means no effect; nearly all actives have a fitted effect of over 60% in size
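Step 1: seed 2,000 HEK293T ELG1-luciferase cells per well. Step 2: add compound or DMSO, incubate 16 hr at 37 °C. Step 3: ONE-Glo, 30 min at room temperature, read luminescence.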
* = called active by the depositor; ? = inconclusive; . = no result shown. Shown are actives, neighbours in structure and some others; about 9.2% of the full set was active somewhere. The call rests on the fitted dose curve; in most records, active means well fitted curve in the direction sought with a large enough effect; inconclusive means small, poorly fitted or top-dose-only effect, or another doubt; inactive means no such curve, though single readings can be large; an effect the other way counts as inactive or inconclusive. Potency means the concentration at half of the fitted maximal effect.

SMILES	Rab9 prom act	NPC1 prom act	ELG1 DNA repair	FLuc modulator	SMN2 splice up	ELG1 genotox
CC(C)c1nn2c(=O)cc(COC(=O)c3ccccc3Cl)nc2s1	.	.	.	17µM*	.	.
C=CCN1C(=O)C(CC(=O)O)S/C1=N/N=C/c1ccc(N(CC)CC)cc1 (stereo not given)	-2%	3%	2%	21µM*	.	1%
Cc1ccc(C)c(N2CCN(C(=O)c3cc(S(=O)(=O)N4CCC(C)CC4)cn3C)CC2)c1	.	.	.	-1%	.	.
CC(/C=N/NC(=O)c1cccc(F)c1)=C\c1ccccc1	0.4µM*	0.5µM*	?	2.4µM*	.	?
COc1ccc(C2NCCc3sccc32)cc1 (stereo not given)	-1%	-4%	-9%	3%	-7%	-3%
CC(=O)NCc1ccc(-c2nc3ccccc3s2)cc1	0.63µM*	2.2µM*	?	3µM*	14µM*	?
Cc1nc(C)c(-c2csc(Nc3cccc(O)c3)n2)s1	?	?	?	11µM*	.	?
Cc1cc(N(C)/N=C/c2ccccc2)nc(-c2ccccc2O)n1	-1%	-1%	-11%	-15%	.	-8%
Cc1ccc(Nc2nnc(SCC(=O)NCCN3C(=O)CSC3=O)s2)cc1	11%	2%	?	8.5µM*	?	12%
Cc1ccccc1Cn1c(CN2CCC(C(=O)NCCc3ccccc3)CC2)cc2ccccc21	.	.	.	-7%	.	.
Cc1ccc(NC(=O)CSc2nccn2Cc2ccco2)cc1	4.5µM*	?	?	19µM*	.	?
Cc1ccc(C)c(OCc2cc(C(=O)N3CC[C@H](O)C3)no2)c1	2.5µM*	30%	?	12µM*	.	?
O=C(O)c1ccc(/C=N/Nc2ncc(Cl)cc2Cl)cc1	26%	16%	?	?	.	8%
COC(=O)[C@@]1(Cc2ccc(F)cc2)[C@H]2c3cc(C(=O)N(C)C)n(Cc4ccccc4)c3C[C@H]2CN1C(=O)c1ccccc1	-5%	-5%	-19%	4%	-35%	2%
CSc1cccc(NC(=O)CC2Oc3ccccc3NC2=O)c1 (stereo not given)	0%	-1%	16%	2%	.	-2%
COc1ccc(NC(=O)c2ccccc2O)c(OC)c1	3.2µM*	?	?	9.5µM*	?	11µM*
COc1ccc(-c2nc3ccccc3o2)cc1NC(=O)c1cc(Br)ccc1OC	.	.	.	1%	-8%	.
COc1ccc(-c2noc(CCC(=O)N3CCN(c4cccc(OC)c4)CC3)n2)cc1	.	.	26µM*	.	.	-7%
CCOc1sc2nc(C)n(CC(=O)Nc3cccc(C)c3)c(=O)c2c1C	.	.	.	-3%	9%	.
O=C(NNC(=O)c1ccc(NC(=O)c2ccccc2)cc1)c1ccc(F)cc1	8%	1%	4%	1%	.	18µM*
Cc1nc(-c2cccc(NC(=O)C3CCCCC3)c2)cs1	1%	0%	?	?	9%	-1%
COCCCn1c(-c2ccc(S(=O)(=O)N3CCOCC3)cc2)csc1=Nc1ccccc1	-21%	-9%	6.5µM*	-2%	-24%	8%
C/C(=N/NC(=O)c1ccccn1)c1c[nH]c2ccccc12	3.5µM*	2.2µM*	?	5.4µM*	.	10µM*
CC(C)Cc1ccc(C(C)NC(=O)Cc2ccc(S(=O)(=O)N3CCOCC3)s2)cc1 (stereo not given)	1%	-3%	?	4%	.	16%
CCCCn1c(N)c(N(CCOC)C(=O)CSc2n[nH]c(-c3ccc(C)cc3)n2)c(=O)[nH]c1=O	-2%	-4%	3%	3%	.	2%
SMILES	Rab9 prom act	NPC1 prom act	ELG1 DNA repair	FLuc modulator	SMN2 splice up	ELG1 genotox
CN(C)CC(CCC(CN(C)C)C(O)(c1ccccc1)c1ccccc1)C(O)(c1ccccc1)c1ccccc1 (stereo not given)	-9%	-3%	18µM*	2%	.	-17%
CCc1ccc(OCC(=O)N/N=C(\C)c2ccc(-n3ccnc3)cc2)cc1	18%	15%	-11%	1.3µM*	.	9%
O=C(Nc1nc(-c2ccco2)cs1)c1ccccc1	?	?	?	11µM*	7%	?
O=C(CNc1ccccc1)N/N=C/c1c(O)ccc2ccccc12	-25%	-25%	?	-16%	.	8%
c1ccc2cc(CNCc3cccc4ccccc34)ccc2c1	2%	-9%	3%	-5%	.	-1%
O=C(NNC1=NS(=O)(=O)c2ccccc21)c1ccc(Cl)cc1	?	?	?	3.4µM*	-5%	-6%
Cc1cccc(C)c1NC(=O)Cn1c(=O)n(Cc2ccccc2)c(=O)c2c(C)c(C(=O)N(C)C)sc21	.	.	.	-3%	.	.
COCCN1C(=O)c2ccccc2C(C(=O)N2CCN(c3ccccc3)CC2)C1c1ccc(F)cc1 (stereo not given)	-6%	-4%	-14%	0%	-2%	-8%
CC1Oc2ccccc2C=C1/C=N/NC(=O)c1ccccc1 (stereo not given)	2.5µM*	?	?	6µM*	14µM*	?
COc1ccccc1NC(=O)Cn1c(=O)n(Cc2nc(-c3ccccc3)no2)c(=O)c2ccccc21	.	.	.	6%	.	.
Cc1cccn2c(=O)c(C(=O)N3CCN(c4ccc(Cl)cc4)CC3)cnc12	.	.	.	-3%	.	.
Cc1ccc(-n2c(C)c([N+](=O)[O-])c3ccc(O)cc32)cc1	0%	-4%	?	-3%	.	-10%
COc1ccc(OC)c(NC(=O)c2csc(Cl)c2OC)c1	-2%	2%	5%	15µM*	.	3%
O=C(CCn1c(=O)c2cccn2c2ccccc21)Nc1ccc(F)cc1	-1%	12%	-20%	0%	.	-9%
C=CC[C@@H](Cc1ccc(F)cc1)C(=O)OC[C@H]1CCCN1C(=O)[C@@H](CC=C)CC(=O)N[C@@H](CO)Cc1ccccc1	.	.	-24%	.	.	-7%
CN1C(=O)/C(=C2\SC(N3CCCCCC3)=NC2=O)c2ccccc21	3.5µM*	?	?	2.7µM*	9%	?
COc1ccc(C(=O)Nc2ccc(-c3nc4cc(C)ccc4o3)c(O)c2)cc1	.	.	.	-3%	1%	.
CC(C)CC(NC(=O)C1CCC(=O)N1C(=O)OCc1ccccc1)C(=O)NC(Cc1ccccc1)C(N)=O (stereo not given)	0%	3%	11%	1%	.	1%
COCCn1c(C)cc(C(=O)COC(=O)C23CC4CC(CC(O)(C4)C2)C3)c1C	0.35µM*	0.35µM*	?	1.5µM*	?	?
